Laboratory results from ChEMBL document CHEMBL1961873, “Compounds: GSK PKIS; Assays: Nanosyn kinase panel” (2012).

Experiments:
[1] = biological target: Protein kinase C gamma type (Homo sapiens) (UniProt P05129); settings: at 1 µM;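 also: each value is an averaged percent inhibition of the enzyme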
[2] = biological target: T1, Protein kinase C iota type (Homo sapiens) (UniProt P41743); settings: at 0.1 µM
T1 sequence (whole entry): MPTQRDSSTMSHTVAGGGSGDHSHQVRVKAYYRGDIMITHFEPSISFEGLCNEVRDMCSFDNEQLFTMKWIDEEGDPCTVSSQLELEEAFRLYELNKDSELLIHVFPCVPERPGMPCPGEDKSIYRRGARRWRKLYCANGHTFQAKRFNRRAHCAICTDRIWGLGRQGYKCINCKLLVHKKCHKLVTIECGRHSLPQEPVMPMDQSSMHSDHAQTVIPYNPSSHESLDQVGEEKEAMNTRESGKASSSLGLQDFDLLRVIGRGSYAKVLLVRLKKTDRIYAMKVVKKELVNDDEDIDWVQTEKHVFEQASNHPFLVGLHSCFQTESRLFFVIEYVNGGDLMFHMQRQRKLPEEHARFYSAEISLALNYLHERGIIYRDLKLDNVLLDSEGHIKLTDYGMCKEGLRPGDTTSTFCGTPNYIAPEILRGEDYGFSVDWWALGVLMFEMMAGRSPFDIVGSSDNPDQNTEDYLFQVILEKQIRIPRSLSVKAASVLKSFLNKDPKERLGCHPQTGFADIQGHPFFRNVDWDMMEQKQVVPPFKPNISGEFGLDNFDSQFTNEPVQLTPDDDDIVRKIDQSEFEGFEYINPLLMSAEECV

[3] = biological target: T1, Protein kinase C iota type (Homo sapiens); settings: at 1 µM
[4] = biological target: Protein kinase C theta type (Homo sapiens) (UniProt Q04759); settings: at 0.1 µM
[5] = biological target: Protein kinase C theta type (Homo sapiens) (UniProt Q04759); settings: at 1 µM
[6] = biological target: Protein kinase C beta type (Homo sapiens) (UniProt P05771); settings: at 0.1 µM
[7] = biological target: Protein kinase C beta type (Homo sapiens) (UniProt P05771); settings: at 1 µM
[8] = biological target: T2, Serine/threonine-protein kinase D1 (Homo sapiens) (UniProt Q15139); settings: at 0.1 µM
T2 sequence (whole entry): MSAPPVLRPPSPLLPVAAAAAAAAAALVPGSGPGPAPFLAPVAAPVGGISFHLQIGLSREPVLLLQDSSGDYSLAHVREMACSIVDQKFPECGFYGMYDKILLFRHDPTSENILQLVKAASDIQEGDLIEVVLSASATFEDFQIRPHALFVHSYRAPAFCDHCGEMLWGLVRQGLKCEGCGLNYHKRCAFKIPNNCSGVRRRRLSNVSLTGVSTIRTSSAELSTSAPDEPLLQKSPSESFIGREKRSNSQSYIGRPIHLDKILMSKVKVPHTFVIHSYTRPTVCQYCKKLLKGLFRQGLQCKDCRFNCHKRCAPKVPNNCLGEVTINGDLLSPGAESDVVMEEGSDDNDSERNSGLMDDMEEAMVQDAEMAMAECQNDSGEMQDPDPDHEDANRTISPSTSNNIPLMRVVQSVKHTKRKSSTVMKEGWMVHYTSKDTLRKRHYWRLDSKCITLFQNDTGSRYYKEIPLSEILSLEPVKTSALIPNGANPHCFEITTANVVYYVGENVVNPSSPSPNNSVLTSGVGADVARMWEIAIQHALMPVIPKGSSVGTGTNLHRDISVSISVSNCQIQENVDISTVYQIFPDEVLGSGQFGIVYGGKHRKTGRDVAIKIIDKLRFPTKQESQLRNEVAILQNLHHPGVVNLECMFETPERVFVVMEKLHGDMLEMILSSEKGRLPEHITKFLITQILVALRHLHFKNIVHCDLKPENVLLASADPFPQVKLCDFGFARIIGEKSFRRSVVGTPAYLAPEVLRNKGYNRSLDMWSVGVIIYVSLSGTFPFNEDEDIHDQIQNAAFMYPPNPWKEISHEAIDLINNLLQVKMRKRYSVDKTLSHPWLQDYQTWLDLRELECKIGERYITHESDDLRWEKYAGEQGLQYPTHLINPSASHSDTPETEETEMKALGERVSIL

[9] = biological target: T2, Serine/threonine-protein kinase D1 (Homo sapiens); settings: at 1 µM
[10] = biological target: T3, Serine/threonine-protein kinase D2 (Homo sapiens) (UniProt Q9BZL6); settings: at 0.1 µM
T3 sequence (whole entry): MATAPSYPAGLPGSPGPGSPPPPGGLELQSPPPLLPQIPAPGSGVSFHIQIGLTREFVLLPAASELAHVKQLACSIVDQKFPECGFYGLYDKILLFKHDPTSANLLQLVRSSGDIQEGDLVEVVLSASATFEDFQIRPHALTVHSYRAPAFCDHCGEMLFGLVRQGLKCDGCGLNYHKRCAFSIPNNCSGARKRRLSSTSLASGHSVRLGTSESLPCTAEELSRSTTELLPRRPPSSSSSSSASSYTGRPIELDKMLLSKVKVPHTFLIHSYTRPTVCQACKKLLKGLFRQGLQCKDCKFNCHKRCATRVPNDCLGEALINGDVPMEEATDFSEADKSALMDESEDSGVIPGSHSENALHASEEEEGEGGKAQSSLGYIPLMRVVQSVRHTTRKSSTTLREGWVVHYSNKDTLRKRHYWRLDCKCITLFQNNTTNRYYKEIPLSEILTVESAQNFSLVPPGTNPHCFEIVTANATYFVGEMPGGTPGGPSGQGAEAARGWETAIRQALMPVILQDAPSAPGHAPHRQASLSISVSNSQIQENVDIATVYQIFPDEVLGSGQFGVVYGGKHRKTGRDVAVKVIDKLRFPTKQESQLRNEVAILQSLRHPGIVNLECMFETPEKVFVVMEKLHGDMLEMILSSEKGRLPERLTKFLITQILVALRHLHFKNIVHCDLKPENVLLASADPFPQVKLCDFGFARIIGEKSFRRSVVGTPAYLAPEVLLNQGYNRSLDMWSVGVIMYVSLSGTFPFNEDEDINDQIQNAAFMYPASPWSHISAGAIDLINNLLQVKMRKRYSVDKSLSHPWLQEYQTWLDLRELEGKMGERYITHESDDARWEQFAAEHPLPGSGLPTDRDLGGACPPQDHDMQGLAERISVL

[11] = biological target: T3, Serine/threonine-protein kinase D2 (Homo sapiens); settings: at 1 µM
[12] = biological target: T4, Serine/threonine-protein kinase D3 (Homo sapiens) (UniProt O94806); settings: at 0.1 µM
T4 sequence (whole entry): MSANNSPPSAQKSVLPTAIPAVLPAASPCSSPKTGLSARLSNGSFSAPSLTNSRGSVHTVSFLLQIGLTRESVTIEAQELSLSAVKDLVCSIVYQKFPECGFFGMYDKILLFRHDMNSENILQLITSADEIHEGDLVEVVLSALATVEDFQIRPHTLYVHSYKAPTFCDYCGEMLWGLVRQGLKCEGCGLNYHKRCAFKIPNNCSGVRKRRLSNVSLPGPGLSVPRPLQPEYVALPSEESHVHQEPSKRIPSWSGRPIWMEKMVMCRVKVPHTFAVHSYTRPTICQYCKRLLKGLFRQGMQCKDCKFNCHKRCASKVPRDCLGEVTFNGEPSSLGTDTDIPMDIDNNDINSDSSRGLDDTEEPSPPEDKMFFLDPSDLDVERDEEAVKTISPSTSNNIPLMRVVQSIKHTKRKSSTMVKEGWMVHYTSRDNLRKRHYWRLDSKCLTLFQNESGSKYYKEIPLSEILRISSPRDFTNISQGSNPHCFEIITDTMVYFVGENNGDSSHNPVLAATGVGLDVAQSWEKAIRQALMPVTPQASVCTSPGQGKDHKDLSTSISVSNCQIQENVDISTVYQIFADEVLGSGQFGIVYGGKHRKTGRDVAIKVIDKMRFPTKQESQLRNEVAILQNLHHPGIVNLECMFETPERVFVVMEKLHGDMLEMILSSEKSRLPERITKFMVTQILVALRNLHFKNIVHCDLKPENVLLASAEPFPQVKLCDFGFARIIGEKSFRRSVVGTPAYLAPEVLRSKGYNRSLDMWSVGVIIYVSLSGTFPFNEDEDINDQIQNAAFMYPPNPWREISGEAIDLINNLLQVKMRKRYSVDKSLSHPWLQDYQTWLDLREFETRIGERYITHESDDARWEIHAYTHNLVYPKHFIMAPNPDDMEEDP

[13] = biological target: T4, Serine/threonine-protein kinase D3 (Homo sapiens); settings: at 1 µM
[14] = biological target: T5, cGMP-dependent protein kinase 1 (Homo sapiens) (UniProt Q13976); settings: at 0.1 µM
T5 sequence (whole entry): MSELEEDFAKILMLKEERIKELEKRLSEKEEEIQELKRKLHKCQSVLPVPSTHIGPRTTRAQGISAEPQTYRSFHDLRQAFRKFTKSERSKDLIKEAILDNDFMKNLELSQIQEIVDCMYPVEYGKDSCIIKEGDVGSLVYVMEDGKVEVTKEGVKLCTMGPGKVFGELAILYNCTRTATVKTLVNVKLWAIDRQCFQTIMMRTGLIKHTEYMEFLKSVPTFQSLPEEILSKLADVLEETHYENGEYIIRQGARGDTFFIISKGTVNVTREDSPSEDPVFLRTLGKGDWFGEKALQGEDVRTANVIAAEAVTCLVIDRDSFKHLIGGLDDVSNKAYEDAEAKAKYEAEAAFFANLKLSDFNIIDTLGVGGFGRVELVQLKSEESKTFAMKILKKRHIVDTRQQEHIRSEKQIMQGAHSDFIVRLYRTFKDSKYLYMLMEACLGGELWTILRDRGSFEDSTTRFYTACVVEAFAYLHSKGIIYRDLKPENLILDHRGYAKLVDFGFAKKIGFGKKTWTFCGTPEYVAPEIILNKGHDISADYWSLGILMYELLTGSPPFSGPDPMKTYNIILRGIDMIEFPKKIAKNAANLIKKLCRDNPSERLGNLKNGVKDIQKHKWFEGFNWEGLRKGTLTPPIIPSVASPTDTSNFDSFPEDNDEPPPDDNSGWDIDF

[15] = biological target: T5, cGMP-dependent protein kinase 1 (Homo sapiens); settings: at 1 µM
[16] = biological target: T6, cGMP-dependent protein kinase 2 (Homo sapiens) (UniProt Q13237); settings: at 0.1 µM
T6 sequence (whole entry): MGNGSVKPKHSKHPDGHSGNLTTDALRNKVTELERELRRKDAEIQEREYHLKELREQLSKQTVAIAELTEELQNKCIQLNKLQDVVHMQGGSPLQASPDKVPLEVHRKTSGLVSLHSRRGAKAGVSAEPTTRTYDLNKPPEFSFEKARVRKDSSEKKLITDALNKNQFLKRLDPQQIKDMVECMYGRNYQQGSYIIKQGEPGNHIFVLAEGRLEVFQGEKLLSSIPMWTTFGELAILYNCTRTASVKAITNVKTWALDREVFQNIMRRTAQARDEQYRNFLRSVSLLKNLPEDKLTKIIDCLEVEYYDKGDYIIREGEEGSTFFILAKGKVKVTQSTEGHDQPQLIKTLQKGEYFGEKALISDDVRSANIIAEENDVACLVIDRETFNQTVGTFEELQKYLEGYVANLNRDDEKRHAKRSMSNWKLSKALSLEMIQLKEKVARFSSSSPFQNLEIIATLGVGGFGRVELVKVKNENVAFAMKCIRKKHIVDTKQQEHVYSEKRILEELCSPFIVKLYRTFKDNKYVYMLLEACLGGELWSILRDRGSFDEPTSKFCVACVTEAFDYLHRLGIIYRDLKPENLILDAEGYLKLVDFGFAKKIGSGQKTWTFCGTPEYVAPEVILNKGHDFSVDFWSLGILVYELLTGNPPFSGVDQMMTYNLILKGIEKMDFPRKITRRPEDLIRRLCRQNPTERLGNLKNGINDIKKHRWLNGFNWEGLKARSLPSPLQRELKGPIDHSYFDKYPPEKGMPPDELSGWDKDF

[17] = biological target: T6, cGMP-dependent protein kinase 2 (Homo sapiens); settings: at 1 µM
[18] = biological target: T7, cAMP-dependent protein kinase catalytic subunit PRKX (Homo sapiens) (UniProt P51817); settings: at 0.1 µM
T7 sequence (whole entry): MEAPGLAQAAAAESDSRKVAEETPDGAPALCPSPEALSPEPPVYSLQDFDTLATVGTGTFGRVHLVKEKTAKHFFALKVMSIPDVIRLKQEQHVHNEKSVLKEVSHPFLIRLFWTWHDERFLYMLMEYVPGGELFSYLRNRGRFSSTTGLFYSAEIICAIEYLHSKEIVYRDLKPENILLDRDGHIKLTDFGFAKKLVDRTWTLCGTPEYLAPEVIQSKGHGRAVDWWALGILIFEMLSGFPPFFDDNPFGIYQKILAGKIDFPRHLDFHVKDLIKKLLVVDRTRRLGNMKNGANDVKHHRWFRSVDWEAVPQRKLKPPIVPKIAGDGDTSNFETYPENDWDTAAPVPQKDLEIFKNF

[19] = biological target: T7, cAMP-dependent protein kinase catalytic subunit PRKX (Homo sapiens); settings: at 1 µM
[20] = biological target: Rho-associated protein kinase 1 (Homo sapiens) (UniProt Q13464); settings: at 0.1 µM;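 also: values are mean percent inhibition of ROCK1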
Sequence of Rho-associated protein kinase 1 (Homo sapiens) (Q13464 2-1354 limits assumed): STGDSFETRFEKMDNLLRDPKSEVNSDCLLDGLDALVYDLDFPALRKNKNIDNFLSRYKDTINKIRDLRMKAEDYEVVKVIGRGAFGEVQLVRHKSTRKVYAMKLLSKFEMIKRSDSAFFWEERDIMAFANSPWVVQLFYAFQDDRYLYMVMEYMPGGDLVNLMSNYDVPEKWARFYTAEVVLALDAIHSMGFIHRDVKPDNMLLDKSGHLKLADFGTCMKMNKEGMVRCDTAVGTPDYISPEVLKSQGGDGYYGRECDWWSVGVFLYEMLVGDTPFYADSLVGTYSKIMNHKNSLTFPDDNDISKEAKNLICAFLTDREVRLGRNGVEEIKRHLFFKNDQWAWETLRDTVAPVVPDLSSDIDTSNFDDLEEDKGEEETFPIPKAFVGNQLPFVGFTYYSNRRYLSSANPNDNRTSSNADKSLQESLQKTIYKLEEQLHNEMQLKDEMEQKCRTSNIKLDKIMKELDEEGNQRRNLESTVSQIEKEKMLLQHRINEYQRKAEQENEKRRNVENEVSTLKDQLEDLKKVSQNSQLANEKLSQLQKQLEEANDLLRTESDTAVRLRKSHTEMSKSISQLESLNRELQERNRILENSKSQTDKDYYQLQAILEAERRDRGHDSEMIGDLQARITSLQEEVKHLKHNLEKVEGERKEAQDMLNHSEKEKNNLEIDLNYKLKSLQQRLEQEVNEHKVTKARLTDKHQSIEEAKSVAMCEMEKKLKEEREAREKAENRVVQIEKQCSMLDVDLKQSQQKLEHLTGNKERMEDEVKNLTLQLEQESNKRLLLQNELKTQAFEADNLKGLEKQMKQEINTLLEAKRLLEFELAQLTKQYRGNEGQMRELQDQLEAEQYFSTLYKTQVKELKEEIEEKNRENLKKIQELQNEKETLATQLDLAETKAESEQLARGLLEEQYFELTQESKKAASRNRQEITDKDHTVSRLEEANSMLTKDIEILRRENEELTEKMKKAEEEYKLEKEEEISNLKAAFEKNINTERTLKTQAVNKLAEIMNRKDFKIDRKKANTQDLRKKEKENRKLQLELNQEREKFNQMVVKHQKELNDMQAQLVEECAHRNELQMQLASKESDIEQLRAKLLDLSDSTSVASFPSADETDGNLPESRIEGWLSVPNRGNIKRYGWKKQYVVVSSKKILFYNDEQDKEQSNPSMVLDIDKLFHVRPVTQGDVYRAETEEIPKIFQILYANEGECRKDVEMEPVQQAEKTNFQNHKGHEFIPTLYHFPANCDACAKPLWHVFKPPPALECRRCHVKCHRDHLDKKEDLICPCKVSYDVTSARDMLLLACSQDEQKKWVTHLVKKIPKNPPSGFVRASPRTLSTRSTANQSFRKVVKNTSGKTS

Sequence of Protein kinase C beta type (Homo sapiens) (P05771 2-671 limits assumed): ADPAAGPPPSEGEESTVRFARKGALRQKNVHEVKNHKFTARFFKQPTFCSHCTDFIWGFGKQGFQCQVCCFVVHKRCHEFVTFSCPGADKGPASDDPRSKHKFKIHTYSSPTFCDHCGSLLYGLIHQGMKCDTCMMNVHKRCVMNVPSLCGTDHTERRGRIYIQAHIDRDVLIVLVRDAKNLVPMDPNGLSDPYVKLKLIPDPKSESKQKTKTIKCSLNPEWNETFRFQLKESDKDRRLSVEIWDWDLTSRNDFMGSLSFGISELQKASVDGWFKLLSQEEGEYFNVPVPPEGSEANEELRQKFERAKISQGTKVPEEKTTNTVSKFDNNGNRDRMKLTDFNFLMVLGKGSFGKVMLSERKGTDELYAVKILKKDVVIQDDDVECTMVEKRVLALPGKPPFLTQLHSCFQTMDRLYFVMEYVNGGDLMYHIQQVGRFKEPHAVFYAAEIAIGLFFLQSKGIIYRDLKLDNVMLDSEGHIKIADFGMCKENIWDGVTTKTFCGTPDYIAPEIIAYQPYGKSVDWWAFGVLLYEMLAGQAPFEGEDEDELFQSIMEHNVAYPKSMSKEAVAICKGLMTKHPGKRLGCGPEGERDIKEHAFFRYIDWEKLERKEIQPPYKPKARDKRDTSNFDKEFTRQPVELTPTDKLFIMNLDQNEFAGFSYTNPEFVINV
Sequence of Protein kinase C theta type (Homo sapiens) (Q04759 whole entry, looked up): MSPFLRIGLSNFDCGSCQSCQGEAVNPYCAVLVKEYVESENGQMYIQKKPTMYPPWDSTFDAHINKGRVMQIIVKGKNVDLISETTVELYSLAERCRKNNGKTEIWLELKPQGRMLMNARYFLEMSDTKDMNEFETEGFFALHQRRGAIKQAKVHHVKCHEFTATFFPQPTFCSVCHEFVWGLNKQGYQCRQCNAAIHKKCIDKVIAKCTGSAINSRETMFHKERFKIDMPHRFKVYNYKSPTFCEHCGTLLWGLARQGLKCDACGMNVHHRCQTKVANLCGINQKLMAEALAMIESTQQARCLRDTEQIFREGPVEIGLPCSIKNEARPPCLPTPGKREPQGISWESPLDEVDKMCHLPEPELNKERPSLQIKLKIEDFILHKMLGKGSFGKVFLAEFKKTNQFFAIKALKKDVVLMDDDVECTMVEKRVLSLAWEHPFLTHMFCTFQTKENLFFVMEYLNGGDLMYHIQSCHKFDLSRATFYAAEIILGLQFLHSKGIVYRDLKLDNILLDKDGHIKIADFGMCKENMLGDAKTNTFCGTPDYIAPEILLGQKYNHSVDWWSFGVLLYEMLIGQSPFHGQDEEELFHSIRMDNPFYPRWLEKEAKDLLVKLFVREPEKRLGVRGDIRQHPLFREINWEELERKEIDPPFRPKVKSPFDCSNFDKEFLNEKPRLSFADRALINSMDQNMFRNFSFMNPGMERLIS

SMILES | inhibition [1] | inhibition [2] | inhibition [3] | inhibition [4] | inhibition [5] | inhibition [6] | inhibition [7] | inhibition [8] | inhibition [9] | inhibition [10] | inhibition [11] | inhibition [12] | inhibition [13] | inhibition [14] | inhibition [15] | inhibition [16] | inhibition [17] | inhibition [18] | inhibition [19] | inhibition [20]
N#Cc1c(NC(=O)c2ccccc2F)sc2c1CCCC2 | 0.15% | -1.48% | -0.75% | -0.76% | -0.86% | -0.47% | 0.43% | -1.42% | 0.24% | 0.84% | 1.58% | -2.11% | -0.58% | -2.04% | -0.46% | -1.17% | -0.91% | -0.74% | -0.83% | -0.67%
Cc1ccc2c(c1)/C(=N/Nc1ccc(S(N)(=O)=O)cc1)C(=O)N2 | -1.54% | -1.59% | 0.19% | -0.6% | -1.65% | 0.19% | 0.09% | 0.96% | 1.76% | 1.62% | 1.97% | 0.87% | 1.79% | 0.26% | 0.41% | 0.36% | 3.82% | -1.58% | -2.35% | 0.97%
